Reference: PubChem BioAssay (EPA / NIEHS)
Values joined by “and” are separate entries in the source; they are usually repeats but may differ in a detail not shown here. Equal entries are not always repeated. Inconclusive results are not listed. The source holds several records for some structures; these can differ, active in one and inactive in another. Active and inactive are the calls of the source. How the source made its calls: active means hit-call score of the fitted dose curve at least 0.9, where 1 is the maximum; inconclusive means response in the unintended direction; inactive means score below 0.9.

target: Nuclear receptor subfamily 1 group I member 2 (Homo sapiens) (UniProt O75469); experiment: ATG_PXR_TRANS: Attagene TRANS-FACTORIAL HepG2 Assay for human Pregnane X Receptor (PXR) (AID 2283008)
Sequence (O75469 whole entry, looked up): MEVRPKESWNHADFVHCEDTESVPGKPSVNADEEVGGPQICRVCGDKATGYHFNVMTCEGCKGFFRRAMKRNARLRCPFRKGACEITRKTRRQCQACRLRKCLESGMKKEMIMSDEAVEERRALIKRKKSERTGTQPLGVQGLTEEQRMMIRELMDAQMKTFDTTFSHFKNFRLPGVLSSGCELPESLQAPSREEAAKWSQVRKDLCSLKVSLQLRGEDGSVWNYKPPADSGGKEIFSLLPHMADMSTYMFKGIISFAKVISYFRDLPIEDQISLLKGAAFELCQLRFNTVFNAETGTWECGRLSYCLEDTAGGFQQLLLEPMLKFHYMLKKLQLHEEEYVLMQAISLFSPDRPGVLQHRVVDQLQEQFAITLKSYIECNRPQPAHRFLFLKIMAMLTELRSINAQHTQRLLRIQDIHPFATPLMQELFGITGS
Protocol: ATG_TRANS is a cell-based, multiplexed-readout assay that uses HepG2, a human liver cell line, with measurements taken at 24 hours after chemical dosing in a 24-well plate.ATG_PXR_TRANS is one of 30 assay component(s) measured or calculated from the ATG_TRANS assay. It is designed to make measurements of mRNA induction, a form of inducible reporter, as detected with fluorescence intensity signals by Reverse transcription polymerase chain reaction (RT-PCR) and Capillary electrophoresis technology.Data from the assay component ATG_PXR_TRANS was analyzed into 1 assay endpoint. This assay endpoint, ATG_PXR_TRANS, was analyzed in the positive analysis fitting direction relative to DMSO as the negative control and baseline of activity. Using a type of inducible reporter, measures of mRNA for gain-of-signal activity can be used to understand the reporter gene at the transcription factor-level as they relate to the gene NR1I2. Furthermore, this assay endpoint can be referred to as a primary readout, because this assay has produced multiple assay endpoints where this one serves a reporter gene function. To generalize the intended target to other relatable targets, this assay endpoint is annotated to the nuclear receptor intended target family, where the subfamily is non-steroidal.
Human liver HepG2 cells are transiently transfected with multiple reporter transcription units (MRTUs) in 6-well plates using FuGene 6 reagent (Roche; 3 ml FuGene/1 mg DNA). The MRTU constructs are regulated by a cis-regulating element (promoter). […] A major difference between the CIS and TRANS system is that in CIS activities of endogenous TFs are measured, whereas the TRANS assay evaluates changes in activities of exogenous, chimeric NR-Gal4 proteins. […] At the end of 24 hour incubation, total RNA was isolated using TriZol reagent (Invitrogen). The isolated RNA is then reverse-transcribed using oligo(dT) primer and Mo-MLV reverse transcriptase (Invitrogen) with DNAse I (Ambion) treatment for 30 min. The one-tenth of the produced cDNA was amplified by PCR using Taq DNA polymerase (Invitrogen) and two reporter sequence-specific primers. The PCR products were fluorescently labeled by primer extension with 6-arboxyfluorescein (6-FAM) 5'-labeled reporter sequence-specific primer (2 min at 95 C, 20 s at 68 C and 10 min at 72 C) and these products were digested with 5U of HpaI (New England Biolabs) for 2h at 37 C. The fragments were purified using Qiaquick PCR columns (Qiagen), analyzed on an ABI 3130xL genetic analyzer (Applied Biosystems) with peak positions identified by using a set of X-rhodamine (ROX)-labeled MapMarker1000 molecular weight standards (BioVentures). The raw capillary electrophoresis data was processed using Attagraph software (Attagene).

Compound	AC50	outcome
C[C@]12CCC(=O)C=C1CC[C@@H]1[C@@H]2CC[C@]2(C)C(=O)CC[C@@H]12	7.27 µM (active) and 26.8 µM (active)	inactive
Sc1ccccc1		inactive
CCOP(=S)(OCC)SCSC(C)(C)C	3.49 µM (active) and 2.9 µM (active)	
Clc1ccc(C(c2ccccc2Cl)C(Cl)(Cl)Cl)cc1 (stereo not given)	3.39 µM (active) and 2.82 µM (active) and 3.97 µM (active)	inactive
ClC1=C(Cl)[C@]2(Cl)[C@@H]3[C@H]4C[C@H]([C@@H]5O[C@H]45)[C@@H]3[C@@]1(Cl)C2(Cl)Cl		inactive
CCCCCCCCCC[N+](C)(C)CCCCCCCCCC		inactive
OCC(O)CO		inactive
CCOCCOC(C)=O		inactive
Clc1ccc(C(Cl)(Cl)Cl)cc1		inactive
C[C@]12CCC(=O)C=C1CC[C@@H]1[C@@H]2CC[C@@]2(C)[C@H]1CC[C@]2(C)O		inactive
CCCCCCCCCc1ccc(O)cc1	21.2 µM (active)	inactive
CCOC(=O)C(O)(c1ccc(Cl)cc1)c1ccc(Cl)cc1	18.3 µM (active)	
O=C(O)C(F)(F)C(F)(F)C(F)(F)C(F)(F)C(F)(F)C(F)(F)C(F)(F)C(F)(F)C(F)(F)F	45.7 µM (active) and 60.9 µM (active)	inactive
COc1ccc(O)c(C(C)(C)C)c1	4.55 µM (active)	
CC(C)(O)C(=O)Nc1ccc([N+](=O)[O-])c(C(F)(F)F)c1	21.2 µM (active)	inactive
ClC1=C(Cl)[C@]2(Cl)[C@@H]3[C@@H](Cl)[C@H]4O[C@H]4[C@@H]3C1(Cl)C2(Cl)Cl	4.39 µM (active)	
CCC(=O)O[C@H]1CC[C@H]2[C@@H]3CCC4=CC(=O)CC[C@]4(C)[C@H]3CC[C@]12C	27.8 µM (active)	inactive

Compound	AC50	outcome
CO/C=C(/C(=O)OC)c1ccccc1COc1cccc(C(F)(F)F)n1	0.264 µM (active)	
Cc1cc(-c2ccc(N)c(C)c2)ccc1N		inactive
CCCCCCOC(=O)c1ccccc1C(=O)OCCCCCC	4.17 µM (active)	
CCC(C)(c1ccc(O)cc1)c1ccc(O)cc1	2.52 µM (active) [middle of 4 runs]	
O=NN(c1ccccc1)c1ccccc1	29.9 µM (active)	
ClC(Cl)=C(c1ccc(Cl)cc1)c1ccc(Cl)cc1	6.11 µM (active) [middle of 4 runs]	
CN(C)CCO		inactive
CCSC(=O)N(CC)C1CCCCC1		inactive
ClC1=C(Cl)[C@]2(Cl)[C@@H]3[C@@H]4C[C@@H]([C@H]5O[C@@H]45)[C@@H]3[C@@]1(Cl)C2(Cl)Cl	2.84 µM (active)	
Oc1c(Cl)c(Cl)c(Cl)c(Cl)c1Cl	13.8 µM (active) and 3.3 µM (active)	inactive
O=C(O)C(F)(F)C(F)(F)C(F)(F)C(F)(F)C(F)(F)C(F)(F)C(F)(F)C(F)(F)F	47.5 µM (active) and 104 µM (active) and 50 µM (active)	
Cc1cc2c3c(c1)C(c1ccccc1)=N[C@@H](NC(=O)c1ccncc1)C(=O)N3CC2	2.54 µM (active)	
Cc1ccccc1O		inactive
NS(=O)(=O)C(F)(F)C(F)(F)C(F)(F)C(F)(F)C(F)(F)C(F)(F)C(F)(F)C(F)(F)F		inactive
c1ccc(-c2ccccc2)cc1		inactive
Cc1cc(O)ccc1Cl		inactive
